TTR transcr act = activators of transthyretin transcription | SH-SY5Y TTR promoter Gaussia luciferase, luminescence; 100% = recombinant luciferase protein wells | activation, % at 16.7 µM | hit rate 1.3% among 92,000 | AID 1117267;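 active means activation above the mean of all tested compounds plus 3 SD, cut at about 9.5% in these data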;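 further: cells exposed to compounds for one day before reading; 0% = median of all test compound wells on the plate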
HuH7 TTR inh = HuH7 TTR transcription inhibition, counter-screen | hit rate 4% among 1,100 | shares compounds with TTR transcr act | HuH7 TTR promoter-Gaussia luciferase reporter, luminescence | AID 1117279 | inhibition, % at 16.7 µM;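 active means average inhibition above the solvent-only control wells' mean plus 3 SD, cut at about 15% in these data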;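 further: 0% = cells with DMSO only and 100% = cells with inhibitor control FD; inhibitors lower well luminescence so higher value means more inhibition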
TTR up confirm = human TTR transcription activation, confirmation | shares compounds with TTR transcr act | SHSY5Y TTR promoter Gaussia luciferase, luminescence; 100% = purified Lucia enzyme wells, no cells | activation, % at 16.7 µM | 1,100 tested, under 10 active | AID 1117280;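 active means mean activation above a set limit taken from the earlier primary screen, cut at about 11% in these data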;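 further: 0% = DMSO-treated cells and 100% = recombinant Lucia luciferase without cells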
* marks the source's active call; other numbers are inactive results. The entries come from a sample that favours hits as a whole.

SMILES	TTR transcr act	others
CCc1nc2ccc(C(=O)N(C)CCCN(C)C)cn2c1N(C)Cc1cc2ccccc2s1	-1
Cc1ccc(NC(=S)Nc2cc(C)on2)cc1	1
Cc1cnc(C(=O)OCC(=O)N(CC(C)C)C2CCS(=O)(=O)C2)cn1 (configuration not stated)	0
C[N+]1=C2N[C@@H](c3ccccc3)CC(=O)N2/C(=C\c2ccccc2)[C@@H]1Cc1ccccc1	-1
O=C1CCC(c2ccccc2)N1c1ccccc1 (configuration not stated)	-3
Cc1ccc(NC(=O)c2ncn(CCCNCC3CCCCC3)n2)cc1C	2
O=C(NCc1ccccc1)O[C@H]1CC[C@@]23CCCN2C(=O)CCC[C@H]3C1	-1
Cc1ccc(S(=O)(=O)NCCC(=O)NCC(c2ccco2)N2CCCCC2)cc1C (configuration not stated)	3
O=C(NCc1ccc(F)cc1)c1cc(-c2ccncc2)nc2ccccc12	-3
CC1CC2(C)C(=CC1=O)CCC1C2C(O)CC2(C)C1CCC2(O)C(=O)CO (configuration not stated)	2
CCC(=O)Nc1cc(C)c(NC(=O)C23CC4CC(CC(C4)C2)C3)cn1	9.9*	HuH7 TTR inh=-17;TTR up confirm=0
Cc1cccc(C)c1-n1nnnc1C1(C)CCC(=O)N1c1ccc(N2CCOCC2)cc1 (configuration not stated)	2
O=C(NCc1ccccc1)N1CCC(Cc2ccccc2)CC1	0
CC(C)NC(=O)c1cc(C2CCCCN2S(=O)(=O)c2ccccc2)on1 (configuration not stated)	-2
COc1cccc(NC(=O)C2CCCN2S(=O)(=O)c2ccc3c(c2)C(C)(C)C(=O)N3C)c1 (configuration not stated)	-1
O=C(CSc1cccc[n+]1[O-])Nc1ccc(Br)cc1Br	0
O=c1c2cc3cc4c(cc3nc2ncn1CCc1ccccc1)OCO4	0
CCCC(=O)N1CCCC1(C)C(=O)Nc1ccc2cn[nH]c2c1 (configuration not stated)	1
CCOc1ccc(N(C(C)=O)c2nc(C)cc(C)c2C#N)cc1	19*	HuH7 TTR inh=-6;TTR up confirm=0
O=C(NN1C(=O)C2C3C=CC(C3)C2C1=O)c1ccccc1 (configuration not stated)	0
CCCCOc1ccc(C(=O)NC2CCCCN(Cc3ccccc3C)C2=O)cc1 (configuration not stated)	0
CC1O[C@@H](O[C@H](C)CC[C@@H](C)O[C@H]2OC(C)[C@@H](O)C[C@H]2O)C(O)C[C@H]1O (some centres not stated)	14*	HuH7 TTR inh=-15;TTR up confirm=2
CC(C)n1c(=O)c2ccccc2n1C(=O)c1ccccc1	1
CCC(C)N1C(=O)c2ccccc2C1C(=O)NC1CCCCCC1 (configuration not stated)	15*	HuH7 TTR inh=-24;TTR up confirm=0
COc1ccc2c(c1)C(=O)C1(CC2)OC1c1cccnc1 (configuration not stated)	1
SMILES	TTR transcr act	others
Cc1cccc(C(=O)NC(=S)NC(C)c2ccccc2)c1 (configuration not stated)	-1
CN(C)Cc1n[nH]c(=O)c2ccccc12	26*	HuH7 TTR inh=-7;TTR up confirm=0
CS(=O)(=O)c1ccccc1C(=O)N(CCc1ccccc1)Cc1ccccc1	-2
C(=C\c1ccccc1)/CN1CCN(C(c2cc3ccccc3o2)c2nnnn2C2CCCC2)CC1 (configuration not stated)	1
C[C@@H]1CN([C@H](C)CO)C(=O)CCCn2nncc2CO[C@H]1CN(C)C(=O)c1ccccc1	2
COc1cccc(-c2nn(-c3ccc(C)cc3)cc2C(=O)N2CCN(C3CCS(=O)(=O)C3)CC2)c1 (configuration not stated)	-1
CC1(C(=O)Nc2ccc3ccccc3c2)CCC(=O)N1CC(F)(F)F (configuration not stated)	13*	HuH7 TTR inh=-14;TTR up confirm=1
CCC(CO)Nc1ccn2nc(-c3ccccc3)cc2n1 (configuration not stated)	26*	HuH7 TTR inh=-2;TTR up confirm=0
Cc1cc(NC(=O)C2CC2)ncc1NC(=O)c1ccccn1	2
O=C(NC1CCN(Cc2ccccc2)CC1)c1ccccc1OCc1ccccc1	-3
O=C(Nc1ccc2ncccc2c1)c1ccccc1	1
CCC[C@H]1[C@@H](NC(=O)c2cccc(Cl)c2)CC[C@@]23CCCN2C(=O)CCC[C@@H]13	0
Cc1ccc(C(=O)OCC(=O)NCc2ccc(F)cc2)o1	5
C[C@@H]1CN([C@@H](C)CO)C(=O)c2cc(N(C)C)ccc2O[C@@H](C)CCCCO[C@@H]1CN(C)S(=O)(=O)c1cccs1	14*	HuH7 TTR inh=-6;TTR up confirm=0
CC1(c2nnnn2-c2ccc3c(c2)OCCO3)CCC(=O)N1CC1CCCCC1 (configuration not stated)	2
COc1ccc(S(=O)(=O)Nc2cccc3c2O[C@H](CN(C)C(=O)Nc2c(C)noc2C)[C@@H](C)CN([C@H](C)CO)C3=O)cc1	2
C=C1[C@@H](CCO)N(S(=O)C(C)(C)C)C[C@@H]1C (some centres not stated)	2
Cc1cc(-c2ccccc2)[nH]c(=O)c1C#N	0
C=CCc1ccc(OCCn2cccc2C=O)c(OC)c1	-4
CC1(C)CC(=O)C(C=NCCN2CCN(C(=O)CCl)CC2)=C(O)C1	12*	HuH7 TTR inh=2;TTR up confirm=-2

Assay outcomes (PubChem BioAssay)
